The source of these data is PMC7862700, “An all-to-all approach to the identification of sequence-specific readers for epigenetic DNA modifications on cytosine”.

Test in all cases: DAPPL (digital affinity profiling via proximity ligation, sequencing); 10 mM Tris-HCl pH 7.5, 50 mM NaCl, 1 mM DTT, 4% glycerol, room temperature, 30 min; GST-TFs on glutathione beads, 16-mer random dsDNA library, 0.1% formaldehyde crosslink after washing; high values mean tight binding
Assay [1] concerns the target T1, FEV (Homo sapiens, UniProt Q99581 1-238).
T1 sequence: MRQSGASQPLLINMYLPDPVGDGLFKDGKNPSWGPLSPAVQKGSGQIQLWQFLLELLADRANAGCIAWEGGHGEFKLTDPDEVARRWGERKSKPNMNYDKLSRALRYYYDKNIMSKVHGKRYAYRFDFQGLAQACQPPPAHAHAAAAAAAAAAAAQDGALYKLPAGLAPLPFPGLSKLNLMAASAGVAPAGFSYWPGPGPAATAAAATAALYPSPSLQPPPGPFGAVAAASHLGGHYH
To be noted: protein: recombinant; tags: N-terminal GST; dsDNA, one strand shown. The essentials:
(§1)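 In yeast, human transcription factors were expressed with a GST fusion, then pulled down on glutathione beads and given DNA barcodes. Pooled with a tag-only sample, they were exposed to 200 nmole of a 16-mer random double-stranded DNA library (Tris/NaCl/DTT/glycerol buffer, room temperature, 30 min), washed, crosslinked with 0.1% formaldehyde, proximity-ligated using BsaI/T4 ligase for 1 h at 37 °C, PCR-amplified and read on an Illumina NextSeq500. Each hexamer's frequency of reads for a factor, divided by the matching frequency for the tag-only sample, gives the binding signal.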

Assay [2] addresses ETV5 (Homo sapiens, UniProt P41161 1-510). To be noted: protein: recombinant; tags: N-terminal GST; dsDNA, one strand shown. The essentials:
as §1

Assay [3] concerns the target HSF1 (Homo sapiens, UniProt Q00613 1-529). To be noted: protein: recombinant; tags: N-terminal GST; chain copies: 3; dsDNA, one strand shown. The essentials: as §1
For assay [4], the target named is T2, SPIC (Homo sapiens, UniProt Q8N5J4 1-248).
T2 sequence: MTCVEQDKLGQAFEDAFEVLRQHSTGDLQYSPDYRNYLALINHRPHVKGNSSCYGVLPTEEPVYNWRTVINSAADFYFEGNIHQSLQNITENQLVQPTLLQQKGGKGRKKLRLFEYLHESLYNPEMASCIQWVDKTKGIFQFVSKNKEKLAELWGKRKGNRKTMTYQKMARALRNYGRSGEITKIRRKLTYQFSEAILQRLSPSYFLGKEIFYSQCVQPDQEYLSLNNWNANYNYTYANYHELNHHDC
To be noted: protein: recombinant; tags: N-terminal GST; dsDNA, one strand shown. The essentials:
as §1

The target of assay [5] is ELF4 (Homo sapiens, UniProt Q99607 1-663). To be noted: protein: recombinant; tags: N-terminal GST; dsDNA, one strand shown. The essentials: as §1
Assay [6] concerns the target T3, ELK4 (Homo sapiens, UniProt P28324-2 1-405).
T3 sequence: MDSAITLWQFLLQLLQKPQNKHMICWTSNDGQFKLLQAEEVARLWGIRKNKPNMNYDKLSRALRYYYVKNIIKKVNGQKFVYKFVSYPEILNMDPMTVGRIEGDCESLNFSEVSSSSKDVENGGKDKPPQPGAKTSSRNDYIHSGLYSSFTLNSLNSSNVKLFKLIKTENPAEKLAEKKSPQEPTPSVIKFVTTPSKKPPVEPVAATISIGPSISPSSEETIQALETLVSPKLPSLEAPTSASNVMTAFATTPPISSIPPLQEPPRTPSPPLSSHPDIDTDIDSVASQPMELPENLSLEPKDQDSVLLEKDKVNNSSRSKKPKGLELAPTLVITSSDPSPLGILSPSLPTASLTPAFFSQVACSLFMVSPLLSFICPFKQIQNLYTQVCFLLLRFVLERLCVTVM
To be noted: protein: recombinant; tags: N-terminal GST; dsDNA, one strand shown. The essentials:
as §1

Assay [7] has as its target T4, ETV2 (Homo sapiens, UniProt O00321 1-342).
T4 sequence: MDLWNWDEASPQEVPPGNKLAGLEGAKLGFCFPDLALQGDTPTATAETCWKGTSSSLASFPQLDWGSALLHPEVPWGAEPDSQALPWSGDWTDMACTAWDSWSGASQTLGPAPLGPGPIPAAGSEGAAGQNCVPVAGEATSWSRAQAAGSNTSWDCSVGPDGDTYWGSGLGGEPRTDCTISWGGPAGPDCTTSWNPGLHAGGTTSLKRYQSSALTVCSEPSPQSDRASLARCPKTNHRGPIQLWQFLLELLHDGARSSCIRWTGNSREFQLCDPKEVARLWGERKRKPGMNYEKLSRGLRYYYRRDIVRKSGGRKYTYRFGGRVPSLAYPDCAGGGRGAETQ
To be noted: protein: recombinant; tags: N-terminal GST; dsDNA, one strand shown. The essentials: as §1

For assay [8], the target named is T5, ELF3 (Homo sapiens, UniProt P78545 1-371).
T5 sequence: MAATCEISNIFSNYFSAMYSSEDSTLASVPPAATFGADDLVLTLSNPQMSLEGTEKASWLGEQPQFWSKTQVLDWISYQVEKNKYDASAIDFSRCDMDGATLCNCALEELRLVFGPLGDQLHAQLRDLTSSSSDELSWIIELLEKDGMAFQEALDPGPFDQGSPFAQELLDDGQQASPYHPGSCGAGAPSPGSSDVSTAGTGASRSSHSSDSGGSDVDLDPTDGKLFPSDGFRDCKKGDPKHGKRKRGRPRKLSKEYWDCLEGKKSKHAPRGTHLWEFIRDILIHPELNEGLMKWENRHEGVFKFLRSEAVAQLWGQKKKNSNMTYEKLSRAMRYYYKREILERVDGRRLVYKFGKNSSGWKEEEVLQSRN
The settings on record: protein: recombinant; tags: N-terminal GST; dsDNA, one strand shown. The essentials:
as §1

The target in assay [9] is CRX (Homo sapiens, UniProt O43186 1-299). The settings on record: protein: recombinant; tags: N-terminal GST; dsDNA, one strand shown. The essentials:
as §1

For assay [10], the target named is ETV1 (Homo sapiens, UniProt P50549 1-477). The settings on record: protein: recombinant; tags: N-terminal GST; dsDNA, one strand shown. The essentials: as §1
Assay [11] deals with T6, ERF (Homo sapiens, UniProt P50548 1-548).
T6 sequence: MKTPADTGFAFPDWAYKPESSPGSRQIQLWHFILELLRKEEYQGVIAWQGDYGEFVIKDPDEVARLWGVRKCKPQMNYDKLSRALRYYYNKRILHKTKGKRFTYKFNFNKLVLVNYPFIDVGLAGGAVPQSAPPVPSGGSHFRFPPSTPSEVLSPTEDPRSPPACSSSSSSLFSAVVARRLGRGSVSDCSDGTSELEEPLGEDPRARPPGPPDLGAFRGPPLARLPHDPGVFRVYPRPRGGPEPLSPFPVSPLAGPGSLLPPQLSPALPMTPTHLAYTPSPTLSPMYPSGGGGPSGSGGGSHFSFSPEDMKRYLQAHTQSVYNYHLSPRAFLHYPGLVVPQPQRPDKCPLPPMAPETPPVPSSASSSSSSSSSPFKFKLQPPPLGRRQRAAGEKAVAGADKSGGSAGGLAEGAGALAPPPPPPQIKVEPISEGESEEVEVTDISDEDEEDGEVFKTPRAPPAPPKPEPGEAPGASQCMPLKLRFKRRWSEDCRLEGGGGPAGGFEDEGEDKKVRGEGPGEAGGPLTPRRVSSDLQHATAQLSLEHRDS
To be noted: protein: recombinant; tags: N-terminal GST; dsDNA, one strand shown. The essentials: as §1

Assay [12] has as its target T7, ETV3L (Homo sapiens, UniProt Q6ZN32 1-361).
T7 sequence: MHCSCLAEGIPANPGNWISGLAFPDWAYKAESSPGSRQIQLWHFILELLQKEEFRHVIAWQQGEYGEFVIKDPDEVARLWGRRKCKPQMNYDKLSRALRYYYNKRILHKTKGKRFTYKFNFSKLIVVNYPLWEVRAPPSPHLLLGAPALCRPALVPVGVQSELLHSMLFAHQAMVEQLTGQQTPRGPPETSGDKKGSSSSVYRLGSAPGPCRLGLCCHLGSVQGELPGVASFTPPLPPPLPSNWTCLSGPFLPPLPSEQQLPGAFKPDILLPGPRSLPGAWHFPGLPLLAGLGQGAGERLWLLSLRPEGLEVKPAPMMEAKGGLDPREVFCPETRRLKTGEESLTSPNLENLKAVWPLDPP
The settings on record: protein: recombinant; tags: N-terminal GST; dsDNA, one strand shown. The essentials:
as §1

Assay [13] addresses T8, ETS2 (Homo sapiens, UniProt P15036 1-469).
T8 sequence: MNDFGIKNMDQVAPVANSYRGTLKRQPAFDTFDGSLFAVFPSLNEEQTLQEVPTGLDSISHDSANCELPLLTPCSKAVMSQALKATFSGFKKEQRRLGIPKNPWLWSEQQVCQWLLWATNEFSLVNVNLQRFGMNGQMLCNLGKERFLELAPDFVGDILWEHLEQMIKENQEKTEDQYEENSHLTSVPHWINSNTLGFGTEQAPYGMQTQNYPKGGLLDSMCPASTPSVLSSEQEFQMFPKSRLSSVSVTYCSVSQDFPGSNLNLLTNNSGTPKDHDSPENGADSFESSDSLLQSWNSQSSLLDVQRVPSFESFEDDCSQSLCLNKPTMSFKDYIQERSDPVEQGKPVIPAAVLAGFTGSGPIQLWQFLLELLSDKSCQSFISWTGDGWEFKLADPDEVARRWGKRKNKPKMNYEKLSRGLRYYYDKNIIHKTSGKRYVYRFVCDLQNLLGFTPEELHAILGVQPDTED
To be noted: protein: recombinant; tags: N-terminal GST; dsDNA, one strand shown. The essentials: as §1

The target in assay [14] is T9, SPDEF (Homo sapiens, UniProt O95238 1-335).
T9 sequence: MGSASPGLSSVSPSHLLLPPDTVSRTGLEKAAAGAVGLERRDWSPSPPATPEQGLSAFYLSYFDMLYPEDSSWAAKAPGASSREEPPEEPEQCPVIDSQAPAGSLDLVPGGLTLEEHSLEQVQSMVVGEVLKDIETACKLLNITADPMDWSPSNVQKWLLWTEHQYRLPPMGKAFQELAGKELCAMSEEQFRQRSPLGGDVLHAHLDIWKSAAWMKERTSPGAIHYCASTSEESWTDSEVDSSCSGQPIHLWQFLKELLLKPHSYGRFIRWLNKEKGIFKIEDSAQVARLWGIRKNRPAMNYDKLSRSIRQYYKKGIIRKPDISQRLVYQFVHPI
To be noted: protein: recombinant; tags: N-terminal GST; dsDNA, one strand shown. The essentials:
as §1

For assay [15], the target named is T10, ETV7 (Homo sapiens, UniProt Q9Y603 1-341).
T10 sequence: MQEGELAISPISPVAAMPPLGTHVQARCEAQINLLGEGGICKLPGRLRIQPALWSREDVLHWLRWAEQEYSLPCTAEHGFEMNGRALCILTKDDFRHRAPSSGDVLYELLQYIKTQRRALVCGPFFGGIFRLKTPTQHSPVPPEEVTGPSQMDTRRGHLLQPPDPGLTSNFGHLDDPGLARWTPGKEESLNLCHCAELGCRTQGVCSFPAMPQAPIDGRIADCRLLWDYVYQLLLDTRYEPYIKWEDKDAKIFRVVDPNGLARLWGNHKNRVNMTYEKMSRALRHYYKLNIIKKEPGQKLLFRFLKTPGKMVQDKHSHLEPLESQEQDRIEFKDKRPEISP
The settings on record: protein: recombinant; tags: N-terminal GST; dsDNA, one strand shown. The essentials:
as §1

Assay [16] concerns the target T11, ELF5 (Homo sapiens, UniProt Q9UKW6-2 1-255).
T11 sequence: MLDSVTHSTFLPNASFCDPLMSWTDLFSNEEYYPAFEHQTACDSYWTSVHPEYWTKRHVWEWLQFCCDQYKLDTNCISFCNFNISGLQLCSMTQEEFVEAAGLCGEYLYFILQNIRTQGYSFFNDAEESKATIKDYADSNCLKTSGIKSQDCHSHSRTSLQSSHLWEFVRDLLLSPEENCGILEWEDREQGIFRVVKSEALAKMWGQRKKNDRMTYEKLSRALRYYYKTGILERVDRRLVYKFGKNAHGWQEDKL
To be noted: protein: recombinant; tags: N-terminal GST; dsDNA, one strand shown. The essentials:
as §1

The target in assay [17] is T12, ETV3 (Homo sapiens, UniProt P41162-2 1-143).
T12 sequence: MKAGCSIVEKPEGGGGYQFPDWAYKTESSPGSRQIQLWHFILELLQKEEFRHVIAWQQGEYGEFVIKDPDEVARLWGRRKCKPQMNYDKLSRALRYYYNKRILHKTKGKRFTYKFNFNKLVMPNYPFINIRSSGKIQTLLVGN
To be noted: protein: recombinant; tags: N-terminal GST; dsDNA, one strand shown. The essentials: as §1

Assay [18] has as its target ETV6 (Homo sapiens, UniProt P41212 1-452). To be noted: protein: recombinant; tags: N-terminal GST; dsDNA, one strand shown. The essentials: as §1

HSF1, sequence (Q00613 whole entry): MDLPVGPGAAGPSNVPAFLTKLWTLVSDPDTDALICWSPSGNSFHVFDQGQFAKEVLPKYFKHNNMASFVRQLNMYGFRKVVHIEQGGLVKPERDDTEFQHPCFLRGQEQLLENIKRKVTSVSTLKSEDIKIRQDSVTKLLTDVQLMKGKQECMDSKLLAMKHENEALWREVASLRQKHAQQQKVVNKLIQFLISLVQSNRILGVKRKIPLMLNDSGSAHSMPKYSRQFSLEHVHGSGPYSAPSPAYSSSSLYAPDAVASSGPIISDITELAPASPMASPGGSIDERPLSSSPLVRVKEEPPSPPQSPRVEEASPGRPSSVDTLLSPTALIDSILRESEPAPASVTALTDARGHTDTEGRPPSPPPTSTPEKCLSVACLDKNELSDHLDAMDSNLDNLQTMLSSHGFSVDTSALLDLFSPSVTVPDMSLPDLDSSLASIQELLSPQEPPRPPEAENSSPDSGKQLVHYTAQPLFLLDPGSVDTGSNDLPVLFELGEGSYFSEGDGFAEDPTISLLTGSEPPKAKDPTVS
ELF4, sequence (Q99607 whole entry): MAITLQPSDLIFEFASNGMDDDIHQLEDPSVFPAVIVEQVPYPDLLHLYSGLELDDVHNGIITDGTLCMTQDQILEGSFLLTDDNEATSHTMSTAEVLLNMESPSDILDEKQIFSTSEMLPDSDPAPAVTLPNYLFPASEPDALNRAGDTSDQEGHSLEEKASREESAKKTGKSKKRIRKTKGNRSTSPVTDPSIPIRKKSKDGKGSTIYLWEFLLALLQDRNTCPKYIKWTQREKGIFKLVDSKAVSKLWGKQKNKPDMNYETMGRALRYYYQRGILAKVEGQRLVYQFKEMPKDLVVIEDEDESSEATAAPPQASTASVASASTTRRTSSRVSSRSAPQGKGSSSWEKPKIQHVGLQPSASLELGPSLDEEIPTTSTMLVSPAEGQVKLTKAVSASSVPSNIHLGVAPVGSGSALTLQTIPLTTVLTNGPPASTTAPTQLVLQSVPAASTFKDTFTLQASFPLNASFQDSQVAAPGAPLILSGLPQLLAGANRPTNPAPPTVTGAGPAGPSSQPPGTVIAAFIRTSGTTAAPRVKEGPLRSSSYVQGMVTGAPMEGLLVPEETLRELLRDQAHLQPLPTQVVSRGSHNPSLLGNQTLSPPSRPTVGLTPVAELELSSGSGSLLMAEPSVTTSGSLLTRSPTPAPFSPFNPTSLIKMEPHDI
CRX, sequence (O43186 whole entry): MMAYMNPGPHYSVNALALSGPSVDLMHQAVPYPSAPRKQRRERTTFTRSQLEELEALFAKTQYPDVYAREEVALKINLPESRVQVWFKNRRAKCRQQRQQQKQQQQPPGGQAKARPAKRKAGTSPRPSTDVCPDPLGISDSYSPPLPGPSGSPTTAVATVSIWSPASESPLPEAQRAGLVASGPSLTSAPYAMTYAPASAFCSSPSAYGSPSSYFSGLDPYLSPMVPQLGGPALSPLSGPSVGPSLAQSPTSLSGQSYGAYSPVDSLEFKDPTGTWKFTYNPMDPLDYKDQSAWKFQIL
ETV5, sequence (P41161 whole entry): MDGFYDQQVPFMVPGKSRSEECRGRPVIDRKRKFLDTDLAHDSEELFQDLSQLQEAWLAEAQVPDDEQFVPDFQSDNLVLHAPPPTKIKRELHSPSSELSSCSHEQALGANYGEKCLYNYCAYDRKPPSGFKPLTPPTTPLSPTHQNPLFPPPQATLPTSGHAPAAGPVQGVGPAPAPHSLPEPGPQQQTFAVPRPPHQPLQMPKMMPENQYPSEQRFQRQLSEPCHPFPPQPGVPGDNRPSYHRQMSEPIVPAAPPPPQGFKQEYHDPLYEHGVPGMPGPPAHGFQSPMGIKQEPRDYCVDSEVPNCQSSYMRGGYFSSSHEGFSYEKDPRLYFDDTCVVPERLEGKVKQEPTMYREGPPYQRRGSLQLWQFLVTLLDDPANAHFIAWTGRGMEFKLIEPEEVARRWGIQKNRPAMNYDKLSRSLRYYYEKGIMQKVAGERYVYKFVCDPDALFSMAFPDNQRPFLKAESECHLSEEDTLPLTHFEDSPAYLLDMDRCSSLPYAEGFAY
ETV6, sequence (P41212 whole entry): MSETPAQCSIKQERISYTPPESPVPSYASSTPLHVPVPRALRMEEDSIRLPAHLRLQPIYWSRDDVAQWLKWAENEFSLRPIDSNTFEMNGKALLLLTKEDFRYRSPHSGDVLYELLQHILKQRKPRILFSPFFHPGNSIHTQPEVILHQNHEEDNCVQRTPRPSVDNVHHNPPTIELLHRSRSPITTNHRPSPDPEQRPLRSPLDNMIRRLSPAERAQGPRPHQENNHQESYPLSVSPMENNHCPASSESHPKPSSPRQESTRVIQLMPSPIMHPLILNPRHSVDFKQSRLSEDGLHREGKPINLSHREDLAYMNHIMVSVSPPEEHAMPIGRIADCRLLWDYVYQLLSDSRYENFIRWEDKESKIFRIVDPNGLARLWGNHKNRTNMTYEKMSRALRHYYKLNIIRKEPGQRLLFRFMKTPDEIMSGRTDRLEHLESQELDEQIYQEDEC
ETV1, sequence (P50549 whole entry): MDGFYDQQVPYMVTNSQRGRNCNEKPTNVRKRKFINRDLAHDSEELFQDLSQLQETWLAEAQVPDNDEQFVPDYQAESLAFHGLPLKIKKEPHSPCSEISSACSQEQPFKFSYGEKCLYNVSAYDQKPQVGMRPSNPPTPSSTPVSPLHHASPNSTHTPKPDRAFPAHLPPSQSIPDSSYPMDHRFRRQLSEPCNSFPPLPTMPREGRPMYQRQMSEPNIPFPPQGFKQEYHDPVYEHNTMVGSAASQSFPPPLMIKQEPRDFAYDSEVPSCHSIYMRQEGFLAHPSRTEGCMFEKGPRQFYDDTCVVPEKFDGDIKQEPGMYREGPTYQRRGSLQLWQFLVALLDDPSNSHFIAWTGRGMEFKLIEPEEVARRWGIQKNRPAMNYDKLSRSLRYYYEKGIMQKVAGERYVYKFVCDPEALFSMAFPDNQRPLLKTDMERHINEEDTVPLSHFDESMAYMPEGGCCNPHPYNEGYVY

For TTACAC, the binding signal in assay [1] is 1.24 fold enrichment (6-mer frequency, TF over GST control); in assay [2], 1.23 fold enrichment (6-mer frequency, TF over GST control); in assay [3] it was 1.35 fold enrichment (6-mer frequency, TF over GST control); in [4], 1.17 fold enrichment (6-mer frequency, TF over GST control); in [5], 1.21 fold enrichment (6-mer frequency, TF over GST control); in [6] it was 1.25 fold enrichment (6-mer frequency, TF over GST control). The binding signal in assay [7] was 1.16 fold enrichment (6-mer frequency, TF over GST control); in assay [8] it was 1.2 fold enrichment (6-mer frequency, TF over GST control); in [9], 1.73 fold enrichment (6-mer frequency, TF over GST control); in assay [10] it was 1.27 fold enrichment (6-mer frequency, TF over GST control); in assay [11] it was 1.2 fold enrichment (6-mer frequency, TF over GST control); in [12], 1.15 fold enrichment (6-mer frequency, TF over GST control). Also, the binding signal in assay [13] is 1.22 fold enrichment (6-mer frequency, TF over GST control); in [14] it was 1.23 fold enrichment (6-mer frequency, TF over GST control); in [15] it was 1.19 fold enrichment (6-mer frequency, TF over GST control); in assay [16], 1.19 fold enrichment (6-mer frequency, TF over GST control); in [17], 1.15 fold enrichment (6-mer frequency, TF over GST control); in assay [18] it was 1.2 fold enrichment (6-mer frequency, TF over GST control).
